Reference: PubChem BioAssay (EPA / NIEHS)
The source made the active and inactive calls. Rule for the calls: active = hit-call score of the fitted dose curve at least 0.9, where 1 is the maximum; inactive = score below 0.9.

Key:
[1] = APR_HepG2_CellCycleArrest_1hr: Apredica 1-hour HepG2 Assay for Cell Cycle Arrest (AID 2282666); details: high-content imaging, actives raise or lower the signal
Method in brief: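 HepG2 cells exposed for 1 h to 0.39–200 uM compound (0.5% DMSO). Fixed, Hoechst-stained nuclei imaged by ArrayScan; DNA content quantified by Cell Cycle analysis; bidirectional fit against DMSO.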

[2] = APR_HepG2_CellLoss_1hr: Apredica 1-hour HepG2 Assay for Cell Loss (AID 2282668); details: high-content imaging;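 note: curves fitted both ways against DMSO so gain or loss of cells counts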
Method in brief: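 HepG2 cells were treated for 1 h with compound at 0.39–200 uM, in duplicate, in 0.5% DMSO. After formaldehyde fixation, Hoechst 33342-stained nuclei were imaged on an ArrayScan to count cells. Data were fitted bidirectionally versus DMSO.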

[3] = APR_HepG2_p53Act_1hr: Apredica 1-hour HepG2 Assay for p53 Activation (AID 2282671); details: high-content imaging, actives raise or lower the signal
Method in brief: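 HepG2 cells treated 1 h with compound at 0.39–200 uM (10 concentrations, duplicate) in 0.5% DMSO. Formaldehyde-fixed, permeabilised cells immunostained for p53 with Hoechst 33342; high-content imaging, bidirectional fit versus DMSO.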

[4] = APR_HepG2_MitoticArrest_1hr: Apredica 1-hour HepG2 Assay for Mitotic Arrest (AID 2282672); details: high-content imaging, actives raise or lower the signal
Method in brief: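 HepG2 cells exposed 1 hr to compounds at 0.39–200 uM (0.5% v/v DMSO final), then fixed in 3.7% formaldehyde and immunostained for phospho-histone H3 with Hoechst 33342. Mitotic arrest scored by automated fluorescence imaging, fitted bidirectionally versus DMSO.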

[5] = APR_HepG2_MitoMass_1hr: Apredica 1-hour HepG2 Assay for Mitochondrial Mass (AID 2282674); details: high-content imaging, actives raise or lower the signal
Method in brief: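 HepG2 cells dosed 1 hr with 0.39-200 uM compound (0.5% DMSO), duplicate wells. Mitochondria stained with 250 nM MitoTracker Red CMXRos for 30 min before formaldehyde fixation, imaged at 20x by ArrayScan; bidirectional fit versus DMSO.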

[6] = APR_HepG2_MitoMembPot_1hr: Apredica 1-hour HepG2 Assay for Mitochondrial Membrane Potential (AID 2282675); details: imaging, actives raise or lower the signal
Method in brief: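 HepG2 cells dosed 1 hour with 0.39–200 uM compound in duplicate, 0.5% DMSO final. MitoTracker Red CMXRos (250 nM, 30 min) loaded before formaldehyde fixation; fluorescence quantified by high-content imaging, bidirectional fitting versus DMSO.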

[7] = APR_HepG2_StressKinase_1hr: Apredica 1-hour HepG2 Assay for Stress Kinase (AID 2282906); details: HepG2 stress kinase (phospho-c-Jun) imaging, actives raise or lower the signal
Method in brief: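 HepG2 cells dosed 0.39-200 uM (0.5% DMSO) for 1 h, then formaldehyde-fixed. Stress kinase read by phospho-c-Jun immunofluorescence using high-content imaging; bidirectional fit vs DMSO.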

[8] = APR_HepG2_CellLoss_24hr: Apredica 24-hour HepG2 Assay for Cell Loss (AID 2282908); details: high-content imaging;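 for AC50: fit in both directions so a hit may be cell loss or gain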
Method in brief: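 HepG2 cells exposed 24 hr to 0.39–200 uM compound in duplicate at 0.5% v/v final DMSO. Cells fixed in 3.7% formaldehyde and Hoechst 33342-stained. Cell number came from nuclear imaging at 20x. Bidirectional fit versus DMSO.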

[9] = APR_HepG2_MicrotubuleCSK_24hr: Apredica 24-hour HepG2 Assay for Microtubule CSK Stabilty (AID 2282909); details: HepG2 microtubule cytoskeleton imaging, actives raise or lower the signal
Method in brief: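 HepG2 cells were treated 24 hr with compound at 0.39–200 uM in duplicate (0.5% DMSO final), then fixed and permeabilized. Alpha-tubulin immunofluorescence was imaged by high-content microscopy, with bidirectional fitting against DMSO and taxol as positive control.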

[10] = APR_HepG2_MitoticArrest_24hr: Apredica 24-hour HepG2 Assay for Mitotic Arrest (AID 2282910); details: high-content imaging, actives raise or lower the signal
Method in brief: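 Compounds are dosed onto HepG2 cells across ten concentrations up to 200 uM for 24 hr. Cells are then fixed in 3.7% formaldehyde, permeabilised, and labelled for phospho-histone H3 and nuclei; images are scored by cell cycle analysis and fitted bidirectionally relative to DMSO.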

[11] = APR_HepG2_MitoMembPot_24hr: Apredica 24-hour HepG2 Assay for Mitochondrial Membrane Potential (AID 2282911); details: imaging, actives raise or lower the signal
Method in brief: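 HepG2 cells exposed 24 h to 0.39–200 uM compounds in duplicate, 0.5% v/v DMSO final. MitoTracker Red CMXRos 250 nM loaded 30 min before formaldehyde fixation; high-content imaging at 20x, bidirectional fit versus DMSO.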

[12] = APR_HepG2_MitoMass_24hr: Apredica 24-hour HepG2 Assay for Mitochondrial Mass (AID 2282912); details: high-content imaging, actives raise or lower the signal
Method in brief: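 HepG2 cells exposed 24 hr to 0.39–200 uM compound, 0.5% v/v DMSO, in duplicate. Stained before fixation with 250 nM MitoTracker Red CMXRos for 30 min, then imaged at 20x with Hoechst nuclei. Fitted in both directions against DMSO.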

[13] = APR_HepG2_p53Act_24hr: Apredica 24-hour HepG2 Assay for p53 Activation (AID 2282913); details: high-content imaging, actives raise or lower the signal;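 note: p53 protein immunofluorescence averaged per cell in HepG2 with Hoechst nuclei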
Method in brief: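 HepG2 cells exposed 24 h to compounds at 0.39–200 uM in duplicate, 0.5% v/v DMSO final; fixed, permeabilized, stained with anti-p53 antibody and Hoechst 33342; fluorescence imaging; bidirectional curve fit versus DMSO.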

[14] = APR_HepG2_CellCycleArrest_72hr: Apredica 72-hour HepG2 Assay for Cell Cycle Arrest (AID 2282914); details: high-content imaging, actives raise or lower the signal
Method in brief: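 HepG2 cells exposed 72 h in duplicate to 0.39–200 uM compound, 0.5% DMSO final. Formaldehyde-fixed, Hoechst 33342-stained nuclei imaged at 20x, six fields per well; DNA content per valid cell quantified by cell-cycle image analysis, bidirectional fit versus DMSO.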

[15] = APR_HepG2_CellLoss_72hr: Apredica 72-hour HepG2 Assay for Cell Loss (AID 2282915); details: high-content imaging
Method in brief: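 Cell number comes from Hoechst 33342-labelled nuclei, imaged at 20x after 3.7% formaldehyde fixation. Dosing was 0.39–200 uM, ten concentrations in duplicate, 0.5% DMSO final, for 72 h. Bidirectional fit relative to DMSO baseline.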

[16] = APR_HepG2_NuclearSize_1hr: Apredica 1-hour HepG2 Assay for Nuclear Size (AID 2282670); details: high-content imaging, actives raise or lower the signal
Method in brief: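 HepG2 cells dosed 1 hr with 0.39–200 uM compound (0.5% DMSO), formaldehyde-fixed, Hoechst 33342-stained and imaged at 20x; nuclear diameter from nuclear stain, fitted bidirectionally against DMSO.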

[17] = APR_HepG2_NuclearSize_24hr: Apredica 24-hour HepG2 Assay for Nuclear Size (AID 2282907); details: high-content imaging, actives raise or lower the signal
Method in brief: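 HepG2 cells exposed 24 h to compounds at 0.39–200 uM (0.5% DMSO), fixed, Hoechst 33342 stained and imaged at 20x; nuclear diameter measured by automated image analysis, fitted bidirectionally against DMSO controls.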

[18] = APR_HepG2_P-H2AX_1hr: Apredica 1-hour HepG2 Assay for H2AX Phosphorylation (AID 2282673); details: high-content imaging, actives raise or lower the signal
Method in brief: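 HepG2 dosed 1 hr at 0.39-200 uM (0.5% DMSO final), duplicate. Fixed in 3.7% formaldehyde, Triton permeabilized, immunostained for phospho-histone H2A.x (1:200) with Hoechst 33342; ArrayScan 20x imaging, bidirectional fit vs DMSO.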

[19] = APR_HepG2_CellCycleArrest_24hr: Apredica 24-hour HepG2 Assay for Cell Cycle Arrest (AID 2282905); details: imaging, actives raise or lower the signal;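 note: cell cycle arrest scored as ratio of 2N to 4N nuclear DNA content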
Method in brief: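 Compounds at 0.39–200 uM (0.5% DMSO) for 24 h, then fixed and Hoechst 33342 stained. Cell-cycle analysis of nuclear DNA content by high-content imaging, fitted bidirectionally versus DMSO.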

Measured: AC50

CCOP(=S)(OCC)Oc1ccc2c(C)c(Cl)c(=O)oc2c1
active: [10] 114 µM | [15] 49.1 µM
not listed: [16] | [17] | [18] | [19]
inactive: all other assays above

CCc1cccc(C)c1N(C(=O)CCl)C(C)COC (stereo not drawn)
active: [15] 106 µM
not listed: [6] | [17] | [18] | [19]
inactive: all other assays above

CCc1cnc(C2=NC(C)(C(C)C)C(=O)N2)c(C(=O)O)c1 (stereo not drawn)
not listed: [3] | [6] | [13] | [18] | [19]
inactive: all other assays above

CCCOc1nn(C(=O)NS(=O)(=O)c2ccccc2C(=O)OC)c(=O)n1C
not listed: [5] | [6] | [17] | [19]
inactive: all other assays above

CCOP(=S)(OCC)Oc1cc(C)nc(C(C)C)n1
not listed: [5] | [6] | [16] | [17]
inactive: all other assays above

O=[N+]([O-])c1cc(C(F)(F)F)c(Cl)c([N+](=O)[O-])c1Nc1ncc(C(F)(F)F)cc1Cl
active: [2] 94.8 µM | [5] 103 µM | [7] 9.87 µM | [8] 49.5 µM | [9] 1.14 µM | [14] 0.676 µM | [15] 1.33 µM
inactive: [1] | [16] | [4] | [17] | [10] | [11] | [12]

C[N+]1(C)CCCCC1
not listed: [6] | [16] | [17] | [18]
inactive: all other assays above
